Data published in PubChem BioAssay (NCI).
About 79,000 compounds went through this panel and 15% of them were active in at least one assay; those are over-represented in the sample as a whole. A number with no mark means an inactive call. Calls of active or inactive are those of the source. No stated cut-off is given here; in the data, active means growth inhibition above about 70%; inactive means the rest.

Key:
[1] = NCI Yeast Anticancer Drug Screen. Data for the rad50 strain (AID 155);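 further: 0% = growth of vehicle-only cultures of the same strain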; details: S. cerevisiae rad50 strain growth inhibition; at 50.0 µM; stronger effect = higher value
In short: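 Yeast carrying a defined DNA repair defect were exposed to test compounds, and growth was compared with vehicle-treated controls to give percent inhibition.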

[2] = NCI Yeast Anticancer Drug Screen. Data for the mec2-1 strain (AID 157); details: S. cerevisiae mec2-1 strain, at 50.0 µM, stronger effect = higher value
In short: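 mec2-1 yeast strain, carrying an alteration in DNA damage repair or cell cycle control, was exposed to compounds; growth inhibition was measured relative to vehicle-treated controls.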

[3] = NCI Yeast Anticancer Drug Screen. Data for the sgs1 mgt1 strain (AID 161);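 further: 0% = growth of cultures given vehicle only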; details: S. cerevisiae sgs1 mgt1 strain, at 50.0 µM, stronger effect = higher value
In short: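 Percent growth inhibition was derived by comparing compound-exposed mutant yeast with vehicle-exposed cultures. The strain carries alterations in DNA damage repair.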

[4] = NCI Yeast Anticancer Drug Screen. Data for the cln2 rad14 strain (AID 165);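 further: 0% = growth equal to vehicle treated cultures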; details: S. cerevisiae cln2 rad14 strain, at 50.0 µM, stronger effect = higher value
In short: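 Yeast carrying cln2 and rad14 alterations (cell cycle control and DNA damage repair) were exposed to compounds. Growth inhibition was measured against vehicle-treated controls.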

[5] = NCI Yeast Anticancer Drug Screen. Data for the bub3 strain (AID 167); details: S. cerevisiae bub3 mutant strain, at 50.0 µM, stronger effect = higher value
In short: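 Compounds were applied to a genetically altered yeast strain carrying a cell-cycle control defect. Growth inhibition was scored against vehicle-treated controls.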

[6] = NCI Yeast Anticancer Drug Screen. Data for the mlh1 rad18 strain (AID 175); details: S. cerevisiae mlh1 rad18 strain growth inhibition; at 50.0 µM; stronger effect = higher value
In short: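 Growth inhibition of the yeast strain was measured after compound exposure and expressed relative to vehicle-treated controls. The strain carries defined defects in DNA damage repair.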

SMILES | growth inhibition [1] | growth inhibition [2] | growth inhibition [3] | growth inhibition [4] | growth inhibition [5] | growth inhibition [6]
Cn1c(=O)c2snnc2n(C)c1=O | -2.75% | -2.65% | -2.65% | -9.5% | 2.9% | -16.6%
CCCCCCCCC/C=C1\CCC(CN2CCOCC2)C1=O (stereo not given) | 89% (active) | 92.8% (active) | 90.3% (active) | 89.6% (active) | 88.8% (active) | 88% (active)
C/C=C(\C)C(=O)OC1CC(OC(=O)/C(C)=C/C)C2(C)C3C(=O)C=C(C)C2C3C1(C)C (stereo not given) | 18.8% | 5.85% | 34.6% | 25.6% | 3.05% | 6.8%
CC(O)C12OC1CC1C3CC4OC45CC(O)CCC5(C)C3CCC12C (stereo not given) | 36.5% | 20.6% | 38.7% | 31.1% | 36.9% | 9.1%
CC(=O)Nc1ccc(S(=O)(=O)Nc2c(-c3ccccc3)[nH]c(C)c2C(C)=O)cc1 | 1.65% | 7.85% | -10.3% | -0.65% | 1.65% | 13.8%
CC[N+](C)(CC)c1ccccc1 | -4.35% | -54.3% | -18.6% | 0.3% | -33.5% | 1.1%
C/C=C/C(=O)NN | 13.3% | 7.85% | -4.65% | -21.2% | -2.9% | 25.8%
COC(=O)c1c(OC)cc2cc3c(c(O)c2c1C)C(=O)C1(O)C(=O)C=C(OC)C(OC(=O)CC(C)N)=C1C3=O (stereo not given) | 26.1% | 1.05% | 24.2% | 25.9% | 22.9% | 33%
COc1ccc(-c2nnc3cc(C)n4nnnc4n23)cc1OC | 5.3% | 5.55% | 13.7% | 9.1% | 11.6% | 16.2%
CC(=S)N=Cc1c(N)[nH]n(-c2ccccc2)c1=O | -40.5% | -12.8% | -24.6% | -0.3% | -20.1% | -24.5%
CC(CCc1ccccc1)NC1=NCCO1 (stereo not given) | -9.6% | -12.2% | -16.4% | -23.6% | -1.2% | 2.7%
CN1CC(c2ccccc2)=Cc2c1ccc(N)c2N=N | -13.3% | -29.2% | -0.3% | 15.6% | 12.8% | 0.15%
CCOC(=O)NN(C(=O)OCC)c1c(C)[nH]c2ccccc12 | 20.3% | 10.6% | 19.4% | -10.6% | 4.65% | 24.5%
O=S(=O)([O-])c1ccc2c(c1)-c1nc-2nc2[n-]c(nc3nc(nc4[n-]c(n1)c1ccc(S(=O)(=O)[O-])cc41)-c1cc(S(=O)(=O)[O-])ccc1-3)c1ccc(S(=O)(=O)[O-])cc21.[Cu+2].[Na+] | -13.7% | -40.1% | -23.8% | -16.2% | -34% | -94.2%
CN=C(N/N=C/c1ccccc1)N(C)C | 5.95% | 11.1% | -5.35% | -3% | 23.9% | 10.4%
Cc1cccc(Cl)c1NC(=O)CN(C)C | 21.4% | -0.55% | 17.7% | 10.4% | 19.6% | 24.7%
CNC(C#N)c1ccc(OC)cc1 (stereo not given) | 3.55% | 17.9% | -26.9% | -17.4% | -9.75% | -28.4%
COC(=O)C1=C(C)N(NC(N)=O)C(C)(O)C12CCOC2=O (stereo not given) | -3.8% | -2.2% | 2.15% | -56.8% | -5.95% | -14.1%
COc1cccc2c1C(=O)OC2c1cccc2ccccc12 (stereo not given) | 10.5% | -7.45% | 7.25% | 28.2% | 4.3% | 16%
C(=C\c1ccc2ccccc2c1)/c1ccc2ccccc2c1 | 6.75% | 25.6% | 16.6% | 63.5% | 6.85% | 31.4%

SMILES | growth inhibition [1] | growth inhibition [2] | growth inhibition [3] | growth inhibition [4] | growth inhibition [5] | growth inhibition [6]
O=CN/C=C/c1ccccc1O | -5% | 1.8% | 4.1% | 6.95% | 12.1% | -4.6%
Cc1cccc(NC(=O)OCCOC(=O)Nc2cccc(C)n2)n1 | -15.1% | -11.6% | -19.4% | -9.25% | -11.1% | -1.15%
CCc1cccc(Nc2ccccc2C(=O)O)c1 | 42% | 25.2% | 29.8% | -26.6% | -2.05% | -2.2%
CC(=O)Nc1ccc(/C=C(\NC(=O)c2ccccc2)C(=O)NNS(=O)(=O)c2ccc(C)cc2)cc1 | 21.6% | 17.7% | -9.3% | -5.5% | -4.2% | 21.4%
CCOC(=O)CN/N=C(\N)CSS(=O)(=O)O | -5.25% | -17.4% | -2.05% | 13.3% | 9.65% | 3.05%
CCC(Cl)COP(=O)(CC(Cl)CC)OC(C)P(=O)(OCC(Cl)CC)OCC(Cl)CC (stereo not given) | 98% (active) | 98.3% (active) | 98.7% (active) | 97.5% (active) | 97.2% (active) | 98.4% (active)
C=C1CCC2[C@@H](CCC3[C@]2(C)CCC[C@]3(C)C(=O)OC)[C@@H]1CC=O (stereo not given in full) | 11.4% | 10.2% | 9.25% | 23.4% | 9.5% | 14.8%
C#CC(C)OC(=O)Nc1ccccc1 (stereo not given) | 28.6% | -22.2% | 3.4% | -3.95% | -7.65% | -8.3%
CC(=O)OC1CCC2(C)C(CCC3C2CC(OC(C)=O)C2(C)C(C(C)CCC(c4ccccc4)c4ccccc4)CCC32)C1 (stereo not given) | 9.1% | -20.4% | 1.1% | 14.9% | 0.15% | -1.55%
CC(=O)C(C(=O)NCc1ccccc1)C(c1ccc2c(c1)OCO2)C(C(C)=O)C(=O)NCc1ccccc1 (stereo not given) | -5.7% | 1.25% | -23.6% | -17.3% | -0.65% | 0.45%
CCCCCCCCC(Br)C(Br)CCCCCCCC(=O)NCCCOC (stereo not given) | -2.45% | -13.5% | 1.95% | -33.1% | 1.95% | 18.3%
CCOC(=O)C(C(C)=O)C(c1ccc(OCc2ccccc2)c(C)c1)C(C(C)=O)C(=O)OCC (stereo not given) | 14.7% | 3.9% | 25.9% | 27.1% | 8.55% | 19.9%
COc1ccc(C2(CN(C)C)COc3cc(OC)c(OC)cc3C2=O)cc1OC (stereo not given) | 27% | 2.8% | -7% | 27.6% | -2.1% | 13.3%
OCCNCN(CNCCO)c1nc(N(CNCCO)CNCCO)nc(N(CNCCO)CNCCO)n1 | 55.6% | 19.7% | 32.6% | -49.5% | 2.8% | 12.4%
CN(C)c1ncnc2c1cnn2-c1ccc(Cl)cc1 | -6.15% | -6.2% | -9.3% | -36.6% | -0.95% | -8.45%
CCOC(=O)C12CCCC1(O)N(NC(=O)c1ccccc1)C(C)=C2C(=O)OC (stereo not given) | 10.8% | 21.6% | 6.3% | -56.5% | 2.95% | -10.2%
O=C(Cl)c1cc(-c2ccc(Cl)cc2)nc2c(-c3ccccc3)cccc12 | -4.05% | 9.15% | -9.4% | -38.5% | -0.35% | 8.5%
CCOC(=O)/C(=N\O)C(C)(C)c1ccnc2ccccc12 | -4% | 0.6% | -10.9% | 4.05% | -5% | 4.7%
COC1CCC2(C)C3CCC4C(=CCC5C(C)(C)C(OC(C)=O)CCC45C)CC3(C)CCC2C1(C)C (stereo not given) | 13.1% | -19.4% | -8.35% | -20.8% | 0.1% | 0.2%
CCCCCC(=O)N1CCOCC1 | 11.2% | 10.8% | 5.6% | -6.35% | -21.4% | 9%
